For 39 compounds, fold change and outcome results are on record in PubChem BioAssay AID1259240 (Keith Lab, Institute of Cancer Science, University of …, 2017).

Active and inactive are the calls of the source. Cut-off read from the data, not from the text of the source: active = fold change mostly below about -2 (no sharp cut-off); inactive = mostly above about -1.8.

A short description of the experiment: TERT promoter activity modulators, primary screen, cell-based, luciferase reporter, human (AID 1259240). As to conditions: A2780 TERT promoter luciferase reporter, 16 h; at 20 µM, fold versus average of vehicle-only wells.
Regarding `Cc1oc2cc(OC(=O)N3CCOCC3)ccc2c(=O)c1Oc1ccccc1Br`, the fold change was -1.46 (inactive).
For the compound `CCOC(=O)C1CCN(c2c(N(C)C3CCCCC3)c(=O)c2=O)CC1`, the fold change is 1.32 (inactive).
On to `CCOC(=O)C1CCCN(c2c(N3CCC(N4CCCCC4)CC3)c(=O)c2=O)C1` (centres undefined), for which the fold change is -1.11 (inactive).
For `Cc1cc(/C=C2/SC(=S)N(CC(=O)O)C2=O)c(C)n1-c1ccncc1`, the fold change is -3.58 (active).
With `Cc1noc(C(=O)NC(C)C)c1Cl`, the fold change is 1.11 (inactive).
As for `O=C(NCc1ccncc1)c1cc(-c2ccc3c(c2)OCO3)nc2ccccc12`, the fold change is -1.04 (inactive).
Regarding `Cc1cc(S(=O)(=O)n2nc(-c3cccc(F)c3)cc2N)ccc1F`, the fold change was -1.3 (inactive).
Take `O=C(c1cnc2ccccc2n1)N1CCn2c(nc3ccccc32)C1`: the fold change is 1.4 (inactive).
On to `CN1CCc2nc3sc(C(=O)Nc4ccc(F)cc4)c(N)c3cc2C1`, for which the fold change is -1.42 (inactive).
As for `O=C(Cn1c(=O)oc2cc(S(=O)(=O)NC3CCCC3)ccc21)NC1CCCCCCC1`, the fold change is 1.01 (inactive).
For `CCOC(=O)C1CCCN(c2c(N3CCN(c4ccc(F)cc4)CC3)c(=O)c2=O)C1` (centres undefined), the fold change is -1.2 (inactive).
For `CN(C)S(=O)(=O)N(CC(=O)Nc1ccccc1F)c1ccccc1`, the fold change is -1.38 (inactive).
In the case of `Cc1ccccc1Cn1nc(C)c(NC(=O)c2cc(C3CC3)on2)c1C`, the fold change is -1.04 (inactive).
On to `CCOC(=O)N1CCC(Nc2c(N3CCCC3)c(=O)c2=O)CC1`, for which the fold change was -1.12 (inactive).
Consider `CCCOc1ccc(Cc2nn3c(=O)/c(=C\c4cccc(OC(C)=O)c4)sc3nc2=O)cc1`, for which the fold change was -1.43 (inactive).
Take `CCn1c(SCC(=O)Nc2nnc(C)s2)nnc1-c1c[nH]c2ccccc12`: the compound was called inactive.
On to `CSc1ccc(-c2nc3sccn3c2Nc2ccccc2)cc1`, for which the fold change is -1.05 (inactive).
As to `Cc1nc2c3ccccc3n3c(CCCC(=O)NCc4ccccn4)nnc3n2n1`, the fold change was -1.25 (inactive).
Take `CCc1ccc2nc(NC3=NCN(CCN4CCOCC4)CN3)nc(C)c2c1`: the fold change was -1.26 (inactive).
As to `COCCNc1cc(C)nc2c(-c3ccc(Cl)cc3)c(C)nn12`, the fold change is -1.07 (inactive).
Consider `Cc1nc(SCC(=O)c2ccccc2)c2c(=O)n(C)c(=O)n(C)c2n1`, for which the fold change was 1.14 (inactive).
Still for that read-out and setting: with `Cn1c(C(=O)N2CCC(C(=O)NCCc3c[nH]c4ccccc34)CC2)cc2sccc21` the figure was -1.05 (inactive); with `Cc1ccc(-n2c(-c3ccco3)nc3c(cnn3-c3ccccc3C)c2=O)cc1F`, -1.09 (inactive).
Take `CN1CCN(CCNC(=O)Cn2ncc3c4ccccc4n(C)c3c2=O)CC1`: the fold change was -1.16 (inactive).
On to `c1ccc2nc3c(nc2c1)Nn1cnnc1S3`, for which the fold change is -1.42 (inactive).
For `COc1ccc(N2CN=c3s/c(=C4\C(=O)N(C)c5ccccc54)c(=O)n3C2)cc1`, the fold change is -1.56 (inactive).
As for `COc1ccc(C2=NN3C(C2)c2cc(Cl)ccc2OC3c2cccnc2)cc1` (centres undefined), the fold change was 1.37 (inactive).
For `O=C(NCc1ccccc1Cl)c1c(-n2cccc2)sc2c1CCC2`, the fold change is -1.05 (inactive).
As to `c1ccc(CN2CCN(c3nnc(Cc4cccnc4)c4ccccc34)CC2)cc1`, the fold change was 1.04 (inactive).
`CCCN(CCC)CCCNc1ccc2nncn2n1`: the fold change is 1 (inactive).
In the case of `O=C1CCCC2=C1C(c1ccccc1Cl)n1nc(-c3ccccc3)nc1N2` (centres undefined), the compound was called inactive.
With `Cc1ccc(-c2cc(N)n(S(=O)(=O)c3cccc([N+](=O)[O-])c3)n2)cc1`, the fold change is 1.05 (inactive).
Consider `COCCn1cc(/C=C2/C(=O)Nc3ccccc32)c2ccccc21`, for which the fold change is 1.23 (inactive).
As to `COc1ccc(S(=O)(=O)n2cnc3ccccc32)c(C)c1`, the fold change was -1.08 (inactive).
On to `c1cnc2c(SCc3cn4ccccc4n3)cccc2c1`, for which the fold change is -1.15 (inactive).
Same read-out and setting: with `Cc1oc(-c2ccccc2F)nc1CSc1nc2ccncc2[nH]1` the figure was -1.15 (inactive).
Still for that read-out and setting: with `COC(=O)c1ccc(CSc2nc(-c3ccco3)nc3c2c(=O)n(C)c(=O)n3C)o1` the figure was -1.08 (inactive); with `Cc1cc(C)n2c(NC(C)C)c(-c3ccc(C)o3)nc2n1`, 1.2 (inactive).
As for `COc1cccc(C(=O)Cn2c(=O)n(C3CCCC3)c(=O)c3cc(OC)c(OC)cc32)c1`, the fold change was -1.38 (inactive).
